The whole screen tested about 340,000 compounds, of which about 3,300 (0.97%) were called active.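 The calls were made as follows: active = inhibition above the mean over all tested compounds plus 3 SD (cut at about 30% in these data); inactive = the rest.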 For the sample, actives were picked, then their nearest neighbours and some compounds at random.
What follows are molecules tested against Platelet-activating factor acetylhydrolase 2, cytoplasmic (Homo sapiens) (UniProt Q99487) (assay: inhibition of cytoplasmic PAF acetylhydrolase 2 – biochemical, fluorescence polarization, human, primary screen (AID 492956;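 also: inhibitors block probe labeling of enzyme so polarization drops; 0% = enzyme with DMSO and 100% = wells lacking PAFAH2 protein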)). Conditions: recombinant PAFAH2, FP-rhodamine activity probe, at 3.39 µM, active compounds read high.

| Structure (SMILES) | inhibition |
| --- | --- |
| O=C(OCCOc1ccccc1F)c1cc(S(=O)(=O)N2CCOCC2)ccc1F | -1.58% (inactive) |
| COc1ccc(-c2nnc(SCC(=O)Nc3cccnc3Cl)n2C)cc1 | 0.74% (inactive) |
| FC(F)Oc1ccccc1C1CC(c2ccc(Br)s2)Nc2ncnn21 (configuration not stated) | 4.45% (inactive) |
| CC(=O)NC12CC3CC(C1)CC(C(=O)N1CCN(S(=O)(=O)c4cccs4)CC1)(C3)C2 | 17.5% (inactive) |
| CCc1ccc(C(=O)OCC(=O)NCC(F)(F)F)cc1 | 73.5% (active) |
| Cc1oc2cc(Br)c(O)c(Br)c2c1C(=O)c1ccccc1 | 59.6% (active) |
| O=C(Nc1ccc(Br)cc1)c1cccc(NC(=O)C2C3CC4OC(=O)C2C4C3)c1 (configuration not stated) | -8.44% (inactive) |
| O=C(/C=C/c1ccc([N+](=O)[O-])o1)NNC(=O)c1ccc(F)cc1 | 39.5% (active) |
| O=C1C(=O)N(CCCO)C(c2ccccc2)/C1=C(\O)c1ccc(Br)cc1 (configuration not stated) | 2.68% (inactive) |
| O=C(COc1ccccc1)Nc1ccc(F)cc1 | -4.21% (inactive) |
| O=C(NC1CCCCC1)n1c(=O)oc2cc(S(=O)(=O)N3CCCCC3)ccc21 | -3.36% (inactive) |
| COc1ccc(OC)c(/C=C/C(=O)OCC(=O)Nc2ccc3c(c2)OCCO3)c1 | 43.7% (active) |
| Cc1cc(NC(=O)COc2ccc([N+](=O)[O-])cc2)no1 | -0.25% (inactive) |
| O=C(C[C@@H]1C/C=C\CCC(=O)OC[C@@H]2CCCN2C1=O)NCCO | 15.7% (inactive) |
| CC1(C)CC(=O)c2cnc3nc4ccccc4n3c2C1 | -0.49% (inactive) |
| CC1CCCCC1NC(=O)CO/N=C/c1ccc(OC(F)F)cc1 (configuration not stated) | 5.23% (inactive) |
| O=C(Nc1ccc(N2CCOCC2)cc1)c1ccc(-c2ccccc2[N+](=O)[O-])o1 | -11.3% (inactive) |
| Cc1cnc(NC(=O)CSc2c(Cl)cccc2Cl)s1 | 38.4% (active) |
| Cc1ccc2c(c1)C1CN(C)CCC1N2C(=O)c1ccccc1NS(=O)(=O)c1ccc(F)cc1C (configuration not stated) | 41.1% (active) |
| Cc1cccc(C(=O)OCC(=O)NCC(C)C)c1O | 3.36% (inactive) |
| Cc1ccc(S(=O)(=O)N(C)C)cc1NC(=O)COC(=O)c1c(C)noc1C | -9.47% (inactive) |

| Structure (SMILES) | inhibition |
| --- | --- |
| O=C(NC(=O)c1ccccc1N1CCCCC1)Nc1ccc(Br)cc1 | -2.91% (inactive) |
| CCc1c(SCCC(=O)O)nc2ccccc2c1C | 33% (active) |
| Cc1[nH]c(C)c(S(=O)(=O)N2CCN(c3cccc(C(F)(F)F)c3)CC2)c1C(=O)N1CCCCC1 | 8.89% (inactive) |
| O=C(COC(=O)c1cccnc1Cl)Nc1ccc(S(=O)(=O)N2CCOCC2)cc1 | -2.28% (inactive) |
| O=C(COC(=O)CCCN1C(=O)c2cccc3cccc(c23)C1=O)NC1CCS(=O)(=O)C1 (configuration not stated) | 3.81% (inactive) |
| Cc1noc(/C=C/c2ccco2)c1S(=O)(=O)N1CCC(C(=O)N2CCc3ccccc32)CC1 | -7.75% (inactive) |
| Cn1c(NN)nc2sc3c(c2c1=O)CCC3 | 4.91% (inactive) |
| COc1ccc(NC(=O)c2cccc(Cl)c2)c[n+]1[O-] | -0.76% (inactive) |
| O=C(COC(=O)/C=C/c1cccs1)NC1CCCCC1 | 80.5% (active) |
| COc1cc(NC(=O)COC(=O)c2ccc([N+](=O)[O-])s2)cc(OC)c1OC | 36.9% (active) |
| COc1cccc(C(=O)n2ccc(-c3cccs3)n2)c1 | 31.8% (active) |
| O=[N+]([O-])c1ccc(N2CCOCC2)cc1 | 6.57% (inactive) |
| Cc1ccc(NC(=O)COC(=O)C2C3CC4OC(=O)C2C4C3)cc1Cl (configuration not stated) | 88.2% (active) |
| Cc1ccc(S(=O)(=O)N(NC2=NS(=O)(=O)c3ccccc32)C(=O)c2ccccc2)cc1 | -5.48% (inactive) |
| COc1cccc(NC(=O)COC(=O)CCOc2ccccc2OC)c1 | 3.71% (inactive) |
| Cc1cc(C)n2nc(C(=O)OCC(=O)N(CCC#N)c3ccc(F)cc3)nc2n1 | -0.66% (inactive) |
| CCN(CC)c1ccc(NC(=O)CCc2nnc3ccc(N4CCCCC4)nn23)c(C)c1 | 1.19% (inactive) |
| C=CCn1cnc2scc(-c3ccccc3)c2c1=O | -1.85% (inactive) |
| S=c1[nH]nc(/C=C/c2ccccc2)o1 | -11.5% (inactive) |
| Cc1ccc(C)c(NC(=O)C2Cc3ccccc3CN2C(=O)OCc2ccccc2)c1 (configuration not stated) | 5.89% (inactive) |
| COc1ccc(F)cc1C(=O)COC(=O)c1n[nH]c(=O)c2ccccc12 | 0.13% (inactive) |

| Structure (SMILES) | inhibition |
| --- | --- |
| N#Cc1cccc(NC(=O)COC(=O)c2ccccc2C(=O)c2ccc(Cl)c([N+](=O)[O-])c2)c1 | 58.9% (active) |
| Cc1cc(C(=O)CCC(=O)NNC(=O)c2ccccc2O)c(C)s1 | 7.6% (inactive) |
| O=C(COC(=O)CNS(=O)(=O)c1ccccc1)NC12CC3CC(CC(C3)C1)C2 | 1.43% (inactive) |
| CC(C)Nc1nnc(SC(C)C(=O)N(C)C2CCCCC2)s1 (configuration not stated) | 9.89% (inactive) |
| Cc1ccsc1C(=O)OCC(=O)Nc1cccc(F)c1 | 90.7% (active) |
| O=C(CSC1=Nc2ccccc2C2=NC(c3ccccc3)C(=O)N12)NCC1CCCO1 (configuration not stated) | 7.84% (inactive) |
| O/N=C(\C[n+]1ccccc1)c1ccc(Br)cc1 | -4.24% (inactive) |
| COc1ccccc1Nc1nc(N)nc(CSC(=S)N2CCOCC2)n1 | 30.8% (active) |
| CCCCn1c(O)c(N=NC(=O)Cn2c(C(F)(F)F)nc3ccccc32)c2ccccc21 | -3.07% (inactive) |
| COc1ccccc1/C=C/C(=O)NC1CC2CCC1C2 (configuration not stated) | -0.78% (inactive) |
| CC(=O)Nc1ccc(S(=O)(=O)NC(C)C(=O)OCC(=O)NC2CCCC2)cc1 (configuration not stated) | -5.65% (inactive) |
| COC(=O)c1ccccc1NC(=O)C1(S(=O)(=O)c2ccc(Cl)cc2)CC1 | 4.24% (inactive) |
| Cc1cc(=O)oc2c3c(cc(OCC(=O)NCCC(=O)N[C@@H](C)C(=O)O)c12)OC(C)(C)CC3 | 6.3% (inactive) |
| Cc1cc(N)n(-c2ccc(S(=O)(=O)N3CCCC3)cc2[N+](=O)[O-])n1 | 3.65% (inactive) |
| CC1CCc2sc(C(=O)N/N=C/C3CCCCC3)cc2C1 (configuration not stated) | 0.32% (inactive) |
| COc1ccc(C(=O)OCC(=O)NCCCc2ccccc2)cc1OC | 55.4% (active) |
| O=C(Cc1ccc(S(=O)(=O)N2CCOCC2)s1)NCCOc1ccccc1F | 38.8% (active) |
| CCOc1ccccc1NC(=O)CCc1nnc2ccc(NCc3ccco3)nn12 | 3.78% (inactive) |
| CC(C)C(=O)NCC(c1cccs1)S(=O)(=O)c1ccc(F)cc1 (configuration not stated) | -6.08% (inactive) |
| COCCNC(=O)/C(C#N)=C/c1nc(N(C)C)n(-c2ccc(F)cc2)c1Cl | 1.81% (inactive) |

From PubChem BioAssay AID492956 (The Scripps Research Institute Molecular Screening Center, 2010)
